Results filed as inconclusive are left out. Activity calls are given as the source filed them. Unless noted, calls come from the whole dose curve; as a rule, active = well fitted curve in the direction sought with a large enough effect; inconclusive = small, poorly fitted or top-dose-only effect, or another doubt; inactive = no such curve, though single readings can be large; an effect the other way counts as inactive or inconclusive.
Tests used:
[1] = High Content Imaging Cell-Based qHTS for Inhibitors of the mTORC1 Signaling Pathway in MEF Cells (AID 2667);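 note: Tsc2-/- p53-/- MEFs stably re-expressing wild-type Tsc2 exposed 24 h; series mostly up to about 38 µM; plate controls were DMSO wells for no effect and rapamycin control wells for full effect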
How it was run: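 Read-out is the share of phospho-rpS6-positive cells per well, from Hoechst-normalized Alexa-488 Ser235/236 staining imaged on IN Cell. Cells: WT Tsc2-expressing Tsc2-/-, p53-/- MEFs exposed to compound for 24 hrs.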

[2] = target: Ubiquitin carboxyl-terminal hydrolase 2 (Homo sapiens) (UniProt O75604); test: qHTS Validation Assay for Inhibitors of Ubiquitin-specific Protease USP2a Using CHOP2 as the Reporter (AID 463106);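 note: plate controls were DMSO for no effect and full inhibition by NEM for full effect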
How it was run: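 Fluorescence read-out at Ex 485nm/Em 531nm after 60min RT, following addition of 25nM Ub-CHOP2 plus 25nM reporter substrate to USP2 core (10nM) pretreated 30min with compound. Data normalized to NEM full inhibition; concentration-response curves fitted.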

[3] = target: Tumor susceptibility gene 101 protein (Homo sapiens) (UniProt Q99816); test: qHTS Validation Assay for Iinhibitors of HIV-1 Budding by Blocking the Interaction of PTAP/TSG101 (AID 485342; calls by dose curve; note: 0% is about no effect)
How it was run: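 Tsg101 binding domain (10 uM final) in pH 7.5 HEPES/NaCl/Tween 20/EDTA/TCEP buffer was mixed with pin-transferred compounds, then FITC-labeled PTAP peptide (50 nM final) was added; after 20 min at r.t., fluorescence polarization was read.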

[4] = target: Beta-2 adrenergic receptor (Homo sapiens) (UniProt P07550); test: qHTS validation assay of beta-arrestin-biased ligands of beta2-adrenergic receptor (AID 485366); note: 0% is about no effect
How it was run: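 Agonism was measured as beta-arrestin recruitment to recombinant beta2-AR, releasing tTA to drive luciferase. Cells were exposed for 18 hr at 37 degrees C to a series up to 46 microM. %Activity from corrected luminescence gave concentration-response curves.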

[5] = target: Methanococcus maripaludis chaperonin (MmCpn) (UniProt Q6LX38); test: High-Throughput Screening for Modulators of Cytosolic Chaperonin Activity: MmCpn Primary Screen (AID 488978);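 note: 50 nM MmCpn enzyme hydrolysing 30 µM ATP at 37 °C; 0% is about no effect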
How it was run: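 MmCpn (50 nM final) was preincubated with compound 5 min at RT, then 30 uM ATP (final) was added and the reaction ran 10 min at 37C. ADP produced was detected by Transcreener HTRF (ex 320 nm; em 590/665 nm).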

[6] = Nrf2 qHTS screen for inhibitors: Validation (AID 493153; active = well fitted inhibition curve with a large enough effect in the main read-out, with a control signal flat, not every such curve was filed as active); conditions: viability change: measured here: cytotoxicity max response
How it was run: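 Concentration-response on A549 ARE_Fluc reporter cells exposed 18-24 h at 37 C, 5% CO2. Cytotoxicity read first by CellTiter-Fluor fluorescence (Ex 405/Em 525), then Nrf2 inhibition by BugLite luminescence after 15 min.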

[7] = qHTS for Inhibitors of Cell Surface uPA Generation: Validation Assay (AID 493164);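 note: RAW 264.7 macrophage cells exposed to compound for 18 h; 0% is about no effect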
How it was run: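 ATP-Lite luminescence read-out: ATP remains high when uPA activity-dependent LF translocation into the cytoplasm is blocked. RAW 264.7 cells, 18 h compound exposure at 37 C; 7-point titration, 2.45 nM to 38.3 uM final.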

[8] = target: Peptidyl-prolyl cis-trans isomerase NIMA-interacting 1 (Homo sapiens) (UniProt Q13526); test: qHTS Validation Assay to Find Inhibitors of Pin1 (AID 504536; active = well fitted inhibition curve with a large enough effect in the polarisation, with a control signal flat, not every such curve was filed as active; the % refers to the polarisation;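 note: 0% = full Pin1 enzyme wells and -100% = no-enzyme wells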)
How it was run: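 Fluorescence polarization competition: compounds (titration) displace HiFluor-488-labeled Pin1-1b peptide from Pin1 (0.3 uM final) in pH 7.5 HEPES buffer with DTT, 10 min at room temperature; %Activity normalized to no-enzyme wells, curves fitted.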

[9] = target: Parathyroid hormone/parathyroid hormone-related peptide receptor (Homo sapiens) (UniProt Q03431); test: qHTS for PTHR1 Agonists: Optimization Screen against the NCGC LOPAC library (AID 1347079);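 note: GloSensor cAMP luminescence in HEK-293 GP2 cells expressing human PTHR1 with IBMX; 0% is about no effect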
How it was run: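 HEK-293 GP2 cells, PTHR1 + GloSensor cAMP; 3000 cells/well, o/n. Luciferin + IBMX 0.5mM each (stock), 1 hr 37C. Cpd titration, 1 hr 37C. Lum after 15 min RT. Ctrl M-PTH(1-15) top 10uM.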

[10] = Validation qHTS assay for inhibitors of Activation Induced Cytidine Deaminase (AID): UDG Counterscreen signal (AID 1347427); note: 0% is about no effect
How it was run: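 Fluorescence at 560 nm excitation, 665 nm emission reports UDG signal after 250 mM NaOH (2x) addition and 30 min. Enzymes (AID 1 uM, UDG 2 U/mL, at 4/3x) preincubated 10 min with compound, then 4 h with 4x 250 nM DJC20/DJC23 substrate at room temperature.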

[11] = target: Single-stranded DNA cytosine deaminase (Homo sapiens) (UniProt Q9GZX7); test: Validation qHTS assay for inhibitors of Activation Induced Cytidine Deaminase (AID): AID signal (AID 1347429); note: % is set by controls: 0 for no effect and ±100 for the full control effect
How it was run: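 Compounds (final up to 114 uM) preincubated with AID plus UDG; 250 nM DJC20/DJC23 substrate mix (4x stock) added, 4 hr at room temperature, then NaOH, 30 min. Read 1 fluorescence at 540 nm excitation, 590 nm emission.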

[12] = target: Glutathione peroxidase 1 (Homo sapiens) (UniProt P07203); test: Primary qHTS Assay for Inhibitors of Recombinant Selenoprotein Glutathione Peroxidase 1 (GPX1) (AID 1845191); note: nearly all actives have a fitted effect of over 65% in size; for activity, negative = inhibition: % is set by controls: 0 for no effect and ±100 for the full control effect
How it was run: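 GR-coupled readout: NADPH consumption tracked by fluorescence, ex 340/em 450 nm, at t=0 and after 15 min at RT. Final mix 10 nM GPX1, 1 mM GSH, 0.5 mM CHP, 0.5 mM NADPH, 100 nM GR, 0.01% BSA, following 30 min enzyme–compound preincubation.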

[13] = P-glycoprotein substrates identified in KB-8-5-11 adenocarcinoma cell line, qHTS therapeutic library screen (AID 1346987); note: nearly all actives have a fitted effect of over 65% in size; note: potency is the fitted concentration of half-maximal effect
How it was run: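 Compounds are pinned in dose-response onto KB-8-5-11 cells (500 cells/well, colchicine-free medium) and left 72 h at 37 degree C. CellTiter-Glo luminescence then yields AC50 values.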

[14] = target: Atrial natriuretic peptide receptor 1 (Homo sapiens) (UniProt P16066); test: Natriuretic polypeptide receptor (hNpr1) antagonism - Pilot CMLD screen (AID 1347052; calls by dose curve;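 note: HEK293 cells with hNpr1 stimulated by hNppA peptide at 0.1 nM; cGMP level read as GloSensor luciferase luminescence after agonist stimulation; series mostly up to about 9.2 µM; % is set by controls: 0 for no effect and ±100 for the full control effect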)
[15] = qHTS for Inhibitors of Plasmodium falciparum (DD2) proliferation (AID 504314); note: potency is the fitted concentration of half-maximal effect;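 for activity, negative = inhibition: parasite DNA measured by SYBR Green fluorescence after red cell lysis; plate controls were DMSO vehicle for no effect and artemisinin wells for full effect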
How it was run: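 SYBR Green growth assay: 72 h compound exposure of infected red cells (2.5% hematocrit, 0.3% parasitemia), then lysis and overnight dye staining, fluorescence 485/535 nm. Values scaled between DMSO and 0.29 uM artemisinin controls.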

[16] = qHTS for Inhibitors of Plasmodium falciparum (HB3) proliferation (AID 504318); note: nearly all actives have a fitted effect of over 60% in size; note: potency is the fitted concentration of half-maximal effect
How it was run: (§1)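 Parasite growth measured as SYBR Green DNA fluorescence (ex 485, em 535 nm) after overnight lysis following 72 h culture at 37 °C, 0.3% parasitemia, 2.5% hematocrit. Values normalized against DMSO and 0.29 uM artemisinin controls, with plate-stack correction.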

[17] = qHTS for Inhibitors of Plasmodium falciparum (CP250) proliferation (AID 504320);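 note: plate controls were DMSO vehicle for no effect and 0.29 µM artemisinin control for full effect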
How it was run: as §1

[18] = qHTS for Inhibitors of Plasmodium falciparum (GB4) proliferation (AID 504315); note: nearly all actives have a fitted effect of over 50% in size; note: potency is the fitted concentration of half-maximal effect
How it was run: as §1

[19] = qHTS for Inhibitors of Plasmodium falciparum (7G8) proliferation (AID 504316); note: nearly all actives have a fitted effect of over 65% in size; note: potency is the fitted concentration of half-maximal effect
How it was run: as §1

Single-stranded DNA cytosine deaminase (Homo sapiens), sequence (Q9GZX7 whole entry, looked up): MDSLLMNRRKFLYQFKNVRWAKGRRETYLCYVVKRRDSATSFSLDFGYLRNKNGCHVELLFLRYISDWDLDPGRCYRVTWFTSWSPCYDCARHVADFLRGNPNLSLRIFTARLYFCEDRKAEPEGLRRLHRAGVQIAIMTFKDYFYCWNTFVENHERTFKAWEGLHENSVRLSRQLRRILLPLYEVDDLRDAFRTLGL
Glutathione peroxidase 1 (Homo sapiens), sequence (P07203 whole entry, looked up): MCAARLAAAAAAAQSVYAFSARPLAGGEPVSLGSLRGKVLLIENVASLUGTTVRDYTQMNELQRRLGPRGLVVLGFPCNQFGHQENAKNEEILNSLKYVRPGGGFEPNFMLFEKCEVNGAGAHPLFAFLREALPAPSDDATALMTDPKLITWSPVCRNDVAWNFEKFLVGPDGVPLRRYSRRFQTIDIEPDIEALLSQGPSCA
Parathyroid hormone/parathyroid hormone-related peptide receptor (Homo sapiens), sequence (Q03431 whole entry, looked up): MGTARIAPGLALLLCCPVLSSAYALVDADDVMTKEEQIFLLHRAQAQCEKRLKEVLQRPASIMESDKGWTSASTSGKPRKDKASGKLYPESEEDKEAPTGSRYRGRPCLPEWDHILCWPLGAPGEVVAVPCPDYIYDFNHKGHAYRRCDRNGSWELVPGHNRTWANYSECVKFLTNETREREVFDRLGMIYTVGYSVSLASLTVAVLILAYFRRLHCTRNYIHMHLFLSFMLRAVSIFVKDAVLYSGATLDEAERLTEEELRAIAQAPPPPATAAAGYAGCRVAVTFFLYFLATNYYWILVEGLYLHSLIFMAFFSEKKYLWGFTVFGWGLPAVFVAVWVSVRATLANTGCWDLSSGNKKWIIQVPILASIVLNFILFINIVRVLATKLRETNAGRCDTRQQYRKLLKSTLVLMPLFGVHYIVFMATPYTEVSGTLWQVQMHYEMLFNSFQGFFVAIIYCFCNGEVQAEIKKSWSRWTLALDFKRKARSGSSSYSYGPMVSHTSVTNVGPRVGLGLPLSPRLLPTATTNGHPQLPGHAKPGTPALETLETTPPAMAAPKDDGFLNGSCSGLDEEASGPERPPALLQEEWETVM
Ubiquitin carboxyl-terminal hydrolase 2 (Homo sapiens), sequence (O75604 whole entry, looked up): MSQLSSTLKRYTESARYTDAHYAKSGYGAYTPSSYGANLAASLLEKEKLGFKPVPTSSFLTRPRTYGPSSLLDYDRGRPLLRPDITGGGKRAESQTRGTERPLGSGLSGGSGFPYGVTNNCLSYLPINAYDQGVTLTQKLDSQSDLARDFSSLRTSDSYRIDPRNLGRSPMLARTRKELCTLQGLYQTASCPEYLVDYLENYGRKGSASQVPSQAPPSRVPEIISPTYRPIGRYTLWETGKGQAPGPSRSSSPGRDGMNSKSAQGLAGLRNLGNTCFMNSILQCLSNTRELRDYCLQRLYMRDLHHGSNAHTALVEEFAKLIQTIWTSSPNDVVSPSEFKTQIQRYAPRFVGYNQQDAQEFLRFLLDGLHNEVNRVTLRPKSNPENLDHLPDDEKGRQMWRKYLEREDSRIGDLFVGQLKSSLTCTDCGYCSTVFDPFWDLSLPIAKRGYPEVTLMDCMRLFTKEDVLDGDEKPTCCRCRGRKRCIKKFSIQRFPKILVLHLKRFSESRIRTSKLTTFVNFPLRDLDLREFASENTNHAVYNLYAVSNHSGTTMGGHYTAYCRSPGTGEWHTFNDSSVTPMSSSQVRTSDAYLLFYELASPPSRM
Tumor susceptibility gene 101 protein (Homo sapiens), sequence (Q99816 whole entry, looked up, the tested form may be a part): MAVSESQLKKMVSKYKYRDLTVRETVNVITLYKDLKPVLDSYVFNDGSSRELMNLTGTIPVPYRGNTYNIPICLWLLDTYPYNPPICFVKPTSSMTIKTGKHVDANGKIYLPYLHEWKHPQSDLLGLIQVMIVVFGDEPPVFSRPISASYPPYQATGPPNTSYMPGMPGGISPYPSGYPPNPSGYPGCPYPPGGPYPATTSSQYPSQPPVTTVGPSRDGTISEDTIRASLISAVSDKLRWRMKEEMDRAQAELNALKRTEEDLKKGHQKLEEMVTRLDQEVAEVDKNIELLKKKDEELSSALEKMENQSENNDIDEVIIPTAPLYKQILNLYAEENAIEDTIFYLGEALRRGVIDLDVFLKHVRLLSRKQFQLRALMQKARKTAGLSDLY
Methanococcus maripaludis chaperonin (MmCpn), sequence (Q6LX38 1-543): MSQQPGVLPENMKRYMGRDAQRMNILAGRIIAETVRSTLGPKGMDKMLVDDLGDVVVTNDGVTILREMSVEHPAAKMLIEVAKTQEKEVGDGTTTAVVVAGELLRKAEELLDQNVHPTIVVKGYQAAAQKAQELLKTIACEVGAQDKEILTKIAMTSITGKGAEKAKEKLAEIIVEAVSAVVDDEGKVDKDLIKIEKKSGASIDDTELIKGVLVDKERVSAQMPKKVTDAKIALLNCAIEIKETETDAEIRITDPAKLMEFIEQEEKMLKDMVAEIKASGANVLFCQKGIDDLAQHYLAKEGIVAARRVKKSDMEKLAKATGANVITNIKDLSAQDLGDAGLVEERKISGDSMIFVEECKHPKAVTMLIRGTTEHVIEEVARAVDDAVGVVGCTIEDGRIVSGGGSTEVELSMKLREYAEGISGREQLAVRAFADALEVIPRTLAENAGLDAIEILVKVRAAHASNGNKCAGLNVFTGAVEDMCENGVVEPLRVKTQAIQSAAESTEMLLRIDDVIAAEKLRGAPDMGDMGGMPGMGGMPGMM
Atrial natriuretic peptide receptor 1 (Homo sapiens), sequence (P16066 whole entry, looked up): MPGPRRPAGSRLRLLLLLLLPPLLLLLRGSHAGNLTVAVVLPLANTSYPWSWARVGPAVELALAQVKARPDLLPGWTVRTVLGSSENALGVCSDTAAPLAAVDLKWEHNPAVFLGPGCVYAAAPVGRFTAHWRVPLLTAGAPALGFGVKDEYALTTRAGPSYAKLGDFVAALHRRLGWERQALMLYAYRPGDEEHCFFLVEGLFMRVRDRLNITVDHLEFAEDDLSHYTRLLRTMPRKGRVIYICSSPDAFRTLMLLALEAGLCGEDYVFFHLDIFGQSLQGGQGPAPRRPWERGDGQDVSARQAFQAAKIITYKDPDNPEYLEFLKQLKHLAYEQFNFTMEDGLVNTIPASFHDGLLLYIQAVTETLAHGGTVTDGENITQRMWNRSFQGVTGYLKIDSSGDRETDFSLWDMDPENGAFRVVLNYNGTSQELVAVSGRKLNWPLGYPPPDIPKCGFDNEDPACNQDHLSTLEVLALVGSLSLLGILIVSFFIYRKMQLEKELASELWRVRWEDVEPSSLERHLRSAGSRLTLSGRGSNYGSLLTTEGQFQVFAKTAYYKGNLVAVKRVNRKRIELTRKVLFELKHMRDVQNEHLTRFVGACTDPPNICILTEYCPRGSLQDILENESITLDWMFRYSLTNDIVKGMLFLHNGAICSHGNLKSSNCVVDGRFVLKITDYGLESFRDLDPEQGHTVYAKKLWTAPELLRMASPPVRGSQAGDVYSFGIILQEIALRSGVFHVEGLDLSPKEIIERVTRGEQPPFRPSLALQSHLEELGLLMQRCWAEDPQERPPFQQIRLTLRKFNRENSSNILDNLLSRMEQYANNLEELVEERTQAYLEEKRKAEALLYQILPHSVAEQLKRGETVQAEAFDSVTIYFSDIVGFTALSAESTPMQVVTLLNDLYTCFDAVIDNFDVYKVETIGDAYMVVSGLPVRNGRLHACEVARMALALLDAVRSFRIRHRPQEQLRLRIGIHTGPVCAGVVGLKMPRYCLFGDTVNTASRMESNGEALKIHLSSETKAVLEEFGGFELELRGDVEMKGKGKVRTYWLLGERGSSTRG
Peptidyl-prolyl cis-trans isomerase NIMA-interacting 1 (Homo sapiens), sequence (Q13526 whole entry, looked up): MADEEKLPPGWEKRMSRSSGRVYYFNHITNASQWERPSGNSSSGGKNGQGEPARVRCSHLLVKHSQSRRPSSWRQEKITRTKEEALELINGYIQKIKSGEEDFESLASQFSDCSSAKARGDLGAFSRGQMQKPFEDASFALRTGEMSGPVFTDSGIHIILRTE
Beta-2 adrenergic receptor (Homo sapiens), sequence (P07550 whole entry, looked up): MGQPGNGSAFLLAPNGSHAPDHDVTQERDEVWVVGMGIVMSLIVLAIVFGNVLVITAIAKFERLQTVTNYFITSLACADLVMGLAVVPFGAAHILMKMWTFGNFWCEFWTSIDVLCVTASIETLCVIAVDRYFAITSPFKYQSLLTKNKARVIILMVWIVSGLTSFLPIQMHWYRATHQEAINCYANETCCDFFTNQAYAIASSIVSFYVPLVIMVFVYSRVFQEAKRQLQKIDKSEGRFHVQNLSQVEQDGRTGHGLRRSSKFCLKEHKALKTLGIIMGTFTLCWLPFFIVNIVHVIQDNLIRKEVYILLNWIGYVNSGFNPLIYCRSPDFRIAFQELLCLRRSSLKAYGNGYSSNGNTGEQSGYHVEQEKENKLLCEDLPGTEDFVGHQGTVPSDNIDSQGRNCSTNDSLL

C[C@H](Cc1ccccc1)Nc1ncnc2c1ncn2[C@@H]1O[C@H](CO)[C@@H](O)[C@H]1O
6.66%: viability change [6]
inactive: Potency [1] | Potency [2] | outcome [3] | outcome [4] | outcome [5] | outcome [6] | outcome [7] | Potency [8] | outcome [9] | outcome [10] | Potency [11] | Potency [12]

O=C1NC(=O)/C(=C\c2ccc3c(c2)OC(F)(F)O3)S1
inactive: Potency [13]

COC[C@@H](O)[C@H]1OCc2ccccc2[C@@H]1C=Cc1ccccc1
inactive: Potency [14]

CC(C)=NO[C@@H](C)CN1CCCc2nc(C)c(C)cc21
inactive: Potency [14]

N#Cc1cccc(CN2CCC(N(Cc3cccnc3)C(=O)Nc3ccccc3-c3ccccc3)CC2)c1
inactive: Potency [13] | Potency [12]

Cc1ccc(NC(=O)Nc2nnc(Sc3ncnc4cc(OCCCN5CCOCC5)ccc34)s2)cc1
inactive: Potency [13] | Potency [12]

CNC(=O)c1ccc(-c2cnc3cnc(C(=O)N(C)c4ccc(Cl)cc4)cn23)cc1
inactive: Potency [13] | Potency [12]

O=Nc1c2[nH]c3ccccc3nc-2c2ccccc12
inactive: Potency [13] | Potency [12]

CCCCCCC(=O)O[C@H]1CC[C@H]2[C@@H]3CCc4cc(O)ccc4[C@H]3CC[C@]12C
inactive: Potency [12]
active: Potency [13] 7.31 µM

NS(=O)(=O)c1cccc(N=Cc2c(O)[nH]c3ccccc23)c1
inactive: Potency [13] | Potency [12]

C=CC[C@@]1(c2ccccc2)Oc2ccccc2-c2nc3ccccc3nc21
inactive: Potency [14]

COc1c(-c2ccc3cc(NS(C)(=O)=O)ccc3c2)cc(-n2ccc(=O)[nH]c2=O)cc1C(C)(C)C
inactive: Potency [13] | Potency [12]

Oc1cc2c(c(Cl)c1O)CCNCC2c1ccccc1 (stereo unspecified)
-3.92%: viability change [6]
inactive: Potency [1] | Potency [2] | outcome [3] | outcome [4] | outcome [5] | outcome [6] | outcome [7] | Potency [8] | outcome [9] | outcome [10] | Potency [11] | Potency [12]

CN1C2CCCC1CC(NC(=O)c1nn(C)c3ccccc13)C2 (stereo unspecified)
0.0672%: viability change [6]
inactive: Potency [1] | Potency [2] | outcome [3] | outcome [4] | outcome [5] | outcome [6] | outcome [7] | Potency [8] | outcome [9] | outcome [10] | Potency [11] | Potency [12]

COC(=O)CCC(=O)OC1(C)C(=O)C=C2C=C(C3CC3)N(CCCOC(C)C)C=C2C1=O (stereo unspecified)
inactive: activity, negative = inhibition [15] -1.07% [at 1.12 µM] | Potency [16] | Potency [17]

CCCCC1=CC2=CC(=O)C(C)(OC(=O)CCc3ccccc3)C(=O)C2=CO1 (stereo unspecified)
inactive: Potency [15] | Potency [18] | Potency [19] | Potency [16] | Potency [17]

CCCCc1cc2c(cn1)C(=O)C(C)(OC(C)=O)C(=O)C2 (stereo unspecified)
inactive: Potency [17]

CCOC(=O)N1C2=NC(C(=O)OC)=C(C(=O)OC)[C@@H]3N(C)c4ccccc4[C@]23C[C@H]1C(=O)OC
inactive: Potency [15] | Potency [18] | Potency [19] | Potency [16] | Potency [14]

COc1ccc(COC(=O)NN=C2C[C@@H](O)[C@@H](O)[C@@H]3[C@H]4C(=O)N(Cc5ccc6c(c5)OCO6)C(=O)[C@@H]4CC[C@H]23)cc1
inactive: Potency [15] | Potency [18] | Potency [19] | Potency [16] | Potency [14]

COCCN1C(=O)C2=C(C1=O)C1N(C)c3ccccc3[C@@]13C[C@@H](CO)N(C(C)=O)C3=N2 (stereo partly specified)
inactive: Potency [15] | Potency [18] | Potency [19] | Potency [16] | Potency [14]

CC(=O)C1=C(C)N(CC#C[Si](C)(C)C)C(=O)N(C(C)=O)C1c1ccccc1 (stereo unspecified)
inactive: Potency [15] | Potency [18] | Potency [19] | Potency [16] | Potency [14]

COC(=O)N[C@@H](CCc1ccccc1)[C@]1(C(=O)OC)CCCC1=O
inactive: Potency [15] | Potency [18] | Potency [19] | Potency [16] | Potency [14]

COC(=O)CCCC1=CC2=CC(=O)C(C)(OC(=O)c3cccs3)C(=O)C2=CN1C1CCCCC1 (stereo unspecified)
inactive: Potency [15] | Potency [18] | Potency [19] | Potency [16] | Potency [14]

CC12C=C(C=Cc3ccc(Br)cc3)C(C)(C1)C(c1ccc(Br)cc1)CC2=O (stereo unspecified)
active: Potency [15] 1.5 µM | Potency [18] 1.69 µM | Potency [19] 1.69 µM | Potency [16] 1.69 µM
inactive: Potency [14]

CC(CCN1CCCCc2nc(C)c(C)cc21)=NO[C@H](C)c1cn([C@@H]2COC[C@@H]2O)nn1
inactive: Potency [15] | Potency [18] | Potency [19] | Potency [16] | Potency [14]

COc1cccc([C@@H]2Oc3ccc(Br)cc3C(=O)[C@@H]2OC(=O)N[C@H](C)C2CCCCC2)c1
inactive: Potency [15] | Potency [18] | Potency [19] | Potency [16] | Potency [14]

CCCCc1nc2c(c3c1C[C@H](C)OC3)CN(C(=O)c1ccco1)CC2
inactive: activity, negative = inhibition [15] -0.515% [at 1.12 µM] | Potency [18] | Potency [19] | Potency [16] | Potency [14]

CCN1C(=O)[C@H]2[C@H]3C(=CC[C@@H]2C1=O)C1(OCCCO1)[C@@H]1O[C@H]1[C@H]3O
inactive: Potency [15] | Potency [18] | Potency [19] | Potency [16] | Potency [14]

CC(=O)OC[C@H]1O[C@H](C#Cc2ccccc2Cl)C=C[C@H]1OC(C)=O
inactive: Potency [15] | Potency [18] | Potency [19] | Potency [16] | Potency [14]

COC[C@H]1O[C@H](c2ccccc2)C=C[C@H]1OCC=C(C)C
inactive: Potency [15] | Potency [18] | Potency [19] | Potency [16] | Potency [14]

CO[C@H](C1CCCCC1)[C@H](C)C=CCC(=O)OCCCc1ccccc1
inactive: Potency [15] | Potency [18] | Potency [19] | Potency [16] | Potency [14]

O=C(c1ccccc1)[C@@H]1O[C@@H]1c1ccccc1
inactive: Potency [15] | Potency [18] | Potency [19] | Potency [16] | Potency [14]

COC(=O)CCC(=O)OC1(C)C(=O)C2=COC(c3ccc(OC)cc3)=CC2=C(Br)C1=O (stereo unspecified)
inactive: Potency [15] | Potency [18] | Potency [19] | Potency [16] | Potency [14]

COc1cccc([C@H]2Oc3ccc(OC)cc3C(=NOCC[C@@H]3C=C[C@H](OC(C)=O)[C@@H](COC(C)=O)O3)[C@H]2O)c1
inactive: Potency [15] | Potency [18] | Potency [19] | Potency [16] | Potency [14]
